A selection: hits, their analogues and other compounds. The true share with any hit is near 2.4%.
M1 antag – human CHRM1 antagonism; P11229; CHO-K1 hM1, Fluo-8 calcium fluorescence, ACh EC80 antagonist; inhibition, % at 3 µM; 360,000 tested, 1.3% active; AID 588852;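 active = percent inhibition above its own plate's cutoff, namely the mean of that plate's compound wells plus 3 SD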;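 also: peak over basal fluorescence ratio during 140 s after agonist addition; 0% = ACh EC80 plus DMSO and 100% = DMSO alone without agonist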
Target sequence (P11229 whole entry, looked up): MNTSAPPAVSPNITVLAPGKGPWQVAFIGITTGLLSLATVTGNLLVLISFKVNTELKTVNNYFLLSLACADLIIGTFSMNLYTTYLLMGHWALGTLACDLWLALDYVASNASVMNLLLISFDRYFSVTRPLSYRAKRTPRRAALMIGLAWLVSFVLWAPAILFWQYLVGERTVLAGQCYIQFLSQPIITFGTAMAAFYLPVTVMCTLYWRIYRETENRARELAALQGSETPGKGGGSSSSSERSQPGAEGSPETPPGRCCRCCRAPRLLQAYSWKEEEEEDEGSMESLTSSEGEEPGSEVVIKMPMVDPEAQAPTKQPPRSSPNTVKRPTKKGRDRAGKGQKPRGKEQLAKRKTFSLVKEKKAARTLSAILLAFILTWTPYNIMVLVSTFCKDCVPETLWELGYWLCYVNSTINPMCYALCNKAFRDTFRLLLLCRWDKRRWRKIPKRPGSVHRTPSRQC
CHRM1 PAM – human CHRM1 positive allosteric modulation; CHO-K1 hM1, Fluo-8 calcium fluorescence, ACh EC20; 0% = ACh EC20, 100% = maximal ACh; activation, % at 3 µM; 360,000 tested, 0.088% active; in the data active = activation above about 19%, passing the limit was not always enough
CHO-K1 Ca PAM – nonselective activator or artifact in parental CHO-K1 calcium assay | ATP EC20, Fluo-8 calcium fluorescence; 0% at ATP EC20, 100% at ATP max | activation, % at 3 µM | 360,000 tested, 0.02% active;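 active = activation above the run cutoff, the mean activation of all test compounds plus 3 SD, cut at about 40% in these data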;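 also: peak over basal fluorescence ratio in a 140 s read after ATP addition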
M1 ag – activates human CHRM1 receptor. CHO-K1 hM1, Fluo-8 calcium fluorescence, agonist mode; 0% DMSO, 100% acetylcholine EC100. AID 588814. P11229. 360,000 tested, 0.33% active. activation, % at 3 µM;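 active = activation above the run's mean compound activation plus 3 SD, cut at about 16% in these data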;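 also: peak over basal fluorescence ratio within a 140 s kinetic read after compound addition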
M1 ag parental – nonselective activator or artifact in parental CHO-K1 cells; Fluo-8 calcium fluorescence; scaled to maximal ATP response, vehicle zero; activation, % at 3 µM; 360,000 tested, 0.48% active; in the data active = activation above about 15%;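 also: untransfected CHO-K1 host cells lacking M1 receptor as counterscreen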
CHO-K1 Ca antag – counter-screen for M1 antagonists: effect in parental CHO-K1 cells. 360,000 tested, 0.6% active. inhibition, % at 3 µM. ATP-induced calcium, Fluo-8 fluorescence;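 active = inhibition above a per-plate cutoff, the plate's mean sample inhibition plus 3 SD, cut at about 24% in these data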;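 also: 0% = DMSO plus EC80 ATP and 100% = DMSO alone without ATP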
* = called active by the depositor; . = no result shown.

SMILES	M1 antag	CHRM1 PAM	CHO-K1 Ca PAM	M1 ag	M1 ag parental	CHO-K1 Ca antag
CCC(CC)CN1CCC(CN2C(=S)NC[C@@H]2[C@@H](C)CC)CC1	-5	-5	9	-11	1	-15
CN(C)S(=O)(=O)c1cccc(NC(=O)c2ccc(OC(F)(F)F)cc2)c1	18	-18	5	-5	19*	13
CN(C)c1nc(Nc2ccc(Cl)cc2)nc(OCC#N)n1	9	-7	-10	-5	1	27*
COc1cccc(-c2sc3ccc(OC)cc3c2-c2cnc(N3CCOCC3)nc2)c1	.	.	9	.	0	-11
N#C/C(=N\Nc1ccc(Cl)cc1)C(N)=S	13	-3	-22	7	11	25*
CSC1=NSC2=NC(=O)/C(=C\c3cccs3)C(=N)N12	0	3	15	-6	1	-4
CN(CC(=O)Nc1ccccc1Br)C(=O)CNC(=O)c1ccco1	-8	10	9	-2	6	10
COc1cc(CC(=O)N(c2ccccc2)c2nc(C)cs2)cc(OC)c1OC	-6	5	-3	-5	0	-3
CCCN1CCC(=O)NC1=S	-6	1	-5	-1	0	-8
CC(=O)c1c(C)oc2ccc(NS(=O)(=O)c3ccc(O)c(C(=O)O)c3)cc12	-16	10	6	1	-1	-4
Cc1ccc2c(c1)N(C(=O)CCC(=O)N1CCN(c3ccccn3)CC1)CCO2	36*	-7	-9	-8	0	10
CC1CCC(NC(=O)C2CCN(C(=O)Nc3ccccc3)CC2)CC1 (stereo not given)	-8	7	19	-6	0	-19
CC(C)(C)c1ccc(/C=N/OCC(=O)NCc2ccccc2)cc1	-10	15	21	18*	1	-13
CC(NC(=S)NCCCN1CCOCC1)C12CC3CC(CC(C3)C1)C2 (stereo not given)	0	3	23	-4	0	-10
Cc1cccc(NC(=S)NCc2ccco2)n1	-8	11	11	5	17*	2
CCc1nc2ccc(C(=O)Nc3cccc(OC)c3)cn2c1N(C)CCCc1ccccc1	-3	-3	9	-9	0	6
c1ccc(-c2csc3ncnc(NCC4COc5ccccc5O4)c23)cc1 (stereo not given)	33	-16	17	-8	4	23
CN(C(=O)c1ccc(NC(=O)Cc2ccc(NC(=O)C3CCN(C(=O)C4CC4)CC3)cc2)cc1)C1CCCC1	-27	27*	4	4	1	-9
Cc1cc(O)ccc1-c1ccc2nncn2c1	-14	8	13	-2	1	-10
Cc1cc2nc(-c3cccnc3SCC(=O)NC(C)C)[nH]c2cc1C	11	9	15	-3	16*	-3
COc1cc(-c2noc(C)c2-c2ccc(N(C)C)nc2)cc(OC)c1OC	20	-12	13	34*	32*	-8
COc1ccc(Nc2nnc(Cc3ccncc3)c3ccccc23)c(OC)c1	4	3	2	51*	0	-15
O=c1c2ccccc2nc(/C=C/c2cccc([N+](=O)[O-])c2)n1CCCO	6	-4	-5	-5	1	28*
O=C(NCCc1ccc(F)cc1)c1cccc2c1C(=O)c1ccc(N3CCC(Cc4ccccc4)CC3)cc1S2(=O)=O	-4	0	19	20*	1	-7
Cc1cc(C)c2nc(N3CCC(C(=O)N4CCCC4)CC3)sc2c1	37*	-23	1	-8	0	-19
COc1ccc(/C=C/CN2CCCC(CCC(=O)NCc3ccc(F)c(F)c3)C2)cc1 (stereo not given)	84*	-32	1	-14	0	0
CCC(Oc1ccccc1)C(=O)Nc1ccc(S(=O)(=O)Nc2ncccn2)cc1 (stereo not given)	-15	9	15	-1	1	-12
O=C(NCC1CCCO1)C1CCN(C2CCN(C(=O)CC3CCCC3)CC2)CC1 (stereo not given)	9	6	-19	-13	0	27*
CCN(CC)c1ccc2cc(-c3nc4ccccc4[nH]3)c(=O)oc2c1	69*	-38	-14	279*	80*	8

Assay outcomes as filed in PubChem BioAssay.
